This is part of a sample that, as a whole, favours compounds with a hit. Of some 83,000 tested, about 20% had one in any assay.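 A percent growth of 40 corresponds to 60% growth inhibition; 0 means no net growth; -100 means all cells died. Active threshold: below 10.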 A number with no mark means an inactive call. The source made the active and inactive calls.

Some test systems named below: NCI-H23 lung; NCI-H226 lung; NCI-H322M lung; HOP-62 NSCLC; NCI-H460 lung; HOP-92 NSCLC; NCI-H522 lung; A549/ATCC NSCLC; 786-0 renal; DU-145 prostate; K-562 leukemia; MALME-3M melanoma; MDA-MB-231 breast; RXF 393 renal; SF-268 CNS; SF-295 CNS; SF-539 CNS; UACC-257 melanoma; M14 melanoma.
Common to all, as to experiment: NCI-60 one-dose screen, 48 h (100 = growth as untreated, 0 = no growth, -100 = all killed)
Conditions in all cases: 10 µM unless noted

For `COc1ccc(Oc2nc(Nc3ccc(N4CCCCC4)nc3)ncc2NC(=O)c2cc(OC)cc(OC)c2)cc1`, the growth in the assay with NCI-H23 lung is 68.8%; in the assay with NCI-H226 lung it was 60.2%; with NCI-H322M lung, 48.9%; with HOP-62 NSCLC it was 42.5%; in the assay with NCI-H460 lung, 19%; with HOP-92 NSCLC, 76.4%. The growth was 26.6% in the assay on NCI-H522 lung; 41.6% with A549/ATCC NSCLC; 39.6% with 786-0 renal; 40.7% in the assay on DU-145 prostate; 18.6% in the assay with K-562 leukemia; 64.4% in the assay with MALME-3M melanoma. In addition, the growth in the assay on MDA-MB-231 breast was 61.5%; with RXF 393 renal, 41%; in the assay on SF-268 CNS, 46.3%; in the assay with SF-295 CNS it was 23.7%; with SF-539 CNS it was 21.3%; in the assay on UACC-257 melanoma, 59.4%. In addition, the growth with M14 melanoma is 32.3%.

For `COc1cc2nc(Nc3ccc(F)cc3)nc(N)c2cc1OC`, the growth in the assay with NCI-H23 lung is 95.1%; with NCI-H226 lung, 81.7%; in the assay on NCI-H322M lung, 95.4%; with HOP-62 NSCLC it was 112%; in the assay with NCI-H460 lung it was 99.5%; with HOP-92 NSCLC, 63.9%. The growth is 92% with NCI-H522 lung; 92.6% in the assay with A549/ATCC NSCLC; 87.1% in the assay with 786-0 renal; 93.5% in the assay on DU-145 prostate; 77.8% in the assay with K-562 leukemia; 105% with MALME-3M melanoma. The growth is 81.7% with MDA-MB-231 breast; 54.5% in the assay on RXF 393 renal; 90% with SF-268 CNS; -2.33% (active) in the assay on SF-295 CNS; 95.5% with SF-539 CNS; 102% with UACC-257 melanoma. In addition, in the assay on M14 melanoma, the growth is 107%.

Regarding `CCN(CC)CCNc1ccc(C)c2sc3cc(C)ccc3c(=O)c12`, the growth with NCI-H23 lung is 72.3%; in the assay with NCI-H226 lung, 95.5%; with NCI-H322M lung it was 68.8%; in the assay on HOP-62 NSCLC, 62.9%; in the assay with NCI-H460 lung, 43%; in the assay with HOP-92 NSCLC, 25.2%. In addition, the growth was 44.2% with NCI-H522 lung; 56.2% in the assay on A549/ATCC NSCLC; 42.9% in the assay on 786-0 renal; 67% with DU-145 prostate; -19.6% (active) in the assay on K-562 leukemia; 72.5% in the assay with MALME-3M melanoma. Further, the growth in the assay with MDA-MB-231 breast was 19.4%; in the assay with RXF 393 renal, 59.1%; in the assay with SF-268 CNS, 59.1%; in the assay with SF-295 CNS, 72.9%; in the assay with SF-539 CNS, 76.3%; in the assay on UACC-257 melanoma, 65.5%. The growth in the assay with M14 melanoma is -46.2% (active).

As for `O=C1Nc2ccccc2/C1=N/N=C/c1ccsc1`, the growth in the assay with NCI-H23 lung was 95.2%; in the assay on NCI-H226 lung, 106%; in the assay on NCI-H322M lung it was 100%; in the assay with HOP-62 NSCLC it was 110%; in the assay on NCI-H460 lung, 105%; in the assay with HOP-92 NSCLC, 109%. The growth was 93.8% in the assay on NCI-H522 lung; 107% in the assay with A549/ATCC NSCLC; 108% with 786-0 renal; 111% in the assay on DU-145 prostate; 89.9% in the assay with K-562 leukemia; 103% in the assay on MALME-3M melanoma. Also, the growth in the assay with MDA-MB-231 breast is 92.5%; in the assay on RXF 393 renal, 111%; in the assay on SF-268 CNS, 101%; with SF-295 CNS it was 108%; in the assay on SF-539 CNS it was 103%; in the assay with UACC-257 melanoma it was 104%. Also, the growth with M14 melanoma was 105%.

`COc1ccc(-c2cncnc2N)cc1OC`: the growth in the assay with NCI-H23 lung was 108%; with NCI-H226 lung it was 107%; with NCI-H322M lung it was 114%; in the assay on HOP-62 NSCLC, -100% (active); in the assay with NCI-H460 lung, 98.6%; in the assay with HOP-92 NSCLC it was 85.2%. The growth in the assay on NCI-H522 lung is 105%; in the assay on A549/ATCC NSCLC, 97.5%; in the assay on 786-0 renal, 107%; with DU-145 prostate it was 114%; in the assay with K-562 leukemia, 103%; in the assay with MALME-3M melanoma, 111%. For the same compound, the growth in the assay on MDA-MB-231 breast was 112%; in the assay with RXF 393 renal, 112%; with SF-268 CNS it was 103%; with SF-295 CNS, 97.5%; with SF-539 CNS, 107%; with UACC-257 melanoma, 111%. Moreover, in the assay on M14 melanoma, the growth is 103%.

Consider `O=S(=O)(Cc1ccccc1)c1nc2ccccc2s1`, for which the growth with NCI-H23 lung was 56.3%; in the assay with NCI-H226 lung, 82.9%; with NCI-H322M lung it was 93.8%; in the assay with HOP-62 NSCLC, 105%; in the assay on NCI-H460 lung, 103%; with HOP-92 NSCLC, 33.7%. Besides, the growth with NCI-H522 lung was 13.2%; in the assay on A549/ATCC NSCLC, 98.4%; in the assay on 786-0 renal, 88.9%; in the assay on DU-145 prostate, 86.7%; in the assay with K-562 leukemia, 13.5%; with MALME-3M melanoma, 73.6%. Moreover, the growth in the assay on MDA-MB-231 breast is 85.1%; with RXF 393 renal it was 109%; in the assay on SF-268 CNS it was 79%; with SF-295 CNS, 109%; in the assay with SF-539 CNS it was 92%; in the assay with UACC-257 melanoma, 78.7%. For the same compound, the growth in the assay with M14 melanoma was 18.3%.

In the case of `Cc1c(C(=O)O[C@H]2[C@@H]3[C@H](C)CC[C@H]3[C@]3(C)O[C@@]2(C2CCCCC2)C[C@H]3OC(=O)CO)ccc2ccccc12`, the growth with NCI-H23 lung is 35.2%; in the assay on NCI-H226 lung, 30.5%; in the assay with NCI-H322M lung, 70.5%; in the assay with HOP-62 NSCLC it was 29.7%; in the assay with NCI-H460 lung it was -36% (active); in the assay on HOP-92 NSCLC, 10.9%. Besides, the growth in the assay with NCI-H522 lung is 19.6%; with A549/ATCC NSCLC, 30.2%; with 786-0 renal, 9.76% (active); in the assay on DU-145 prostate, 58.7%; with K-562 leukemia it was 7.53% (active); with MALME-3M melanoma it was 42.3%. The growth was 33.2% with MDA-MB-231 breast; -31.7% (active) in the assay on RXF 393 renal; 16% with SF-268 CNS; 36.8% in the assay on SF-295 CNS; 65.6% in the assay with SF-539 CNS; 39.8% in the assay on UACC-257 melanoma. The growth in the assay on M14 melanoma was 36.2%.

`CCCCOc1ccc(NC(=O)n2nc(N=NN(C)C)c3ccc(Cl)cc32)cc1`: the growth in the assay with NCI-H23 lung is 94.2%; with NCI-H226 lung, 96.3%; in the assay with NCI-H322M lung, 99.4%; in the assay on HOP-62 NSCLC, 88.3%; in the assay with NCI-H460 lung, 110%; in the assay with HOP-92 NSCLC, 93%. Besides, the growth in the assay on NCI-H522 lung was 90.1%; with A549/ATCC NSCLC, 111%; with 786-0 renal it was 109%; in the assay on DU-145 prostate, 106%; with K-562 leukemia, 93.7%; with MALME-3M melanoma, 122%. The growth was 104% in the assay with MDA-MB-231 breast; 112% in the assay with RXF 393 renal; 102% in the assay on SF-268 CNS; 101% in the assay with SF-295 CNS; 104% in the assay on SF-539 CNS; 125% in the assay on UACC-257 melanoma. In addition, the growth in the assay with M14 melanoma was 89.4%.
